# From PubChem BioAssay
# Only some compounds are listed: those with a hit (about 18% of all), similar ones and a draw of the others.
# CtBP-E1A blk: blocks the CtBP interaction with E1A | activity change, % (no concentration beside the values) | 0.49% of 340,000 active | AlphaScreen GST-E1A/His-CtBP binding, 1536-well; active compounds read low; in the data active = activity change below about -65%; inconclusive = mostly about -30% to -63%
#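 Homogeneous bead-based format: GST-tagged E1A captured on glutathione donor beads, His-tagged CtBP on nickel acceptor beads; compounds precede bead addition by 2 h at 37 °C.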
# Six1-Eya2 blk: inhibitors of human Six1/Eya2 interaction; activity change, % (test concentration not listed); AID 651725; Q15475+O00167; 0.56% of 360,000 active; AlphaScreen GST-Six1/His-Eya2 binding, biochemical; active compounds read low; in the data active = activity change below about -65%; inconclusive = mostly about -30% to -63%
#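 Homogeneous AlphaScreen proximity assay pairing GST-Six1 with His-tagged Eya2 (added as 5X mix: 250 nM and 500 nM) in 50 mM Tris pH 8.0, 300 mM NaCl, 1 mM TCEP. Glutathione donor and nickel acceptor beads; 1 h, 37 °C, dark.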
# TDP1 block: blocks human tyrosyl-DNA phosphodiesterase 1; Q9NUW8; recombinant TDP1, AlphaScreen DNA substrate cleavage; Potency, µM (highest dose often 130 µM), for the others: top-dose activity change, negative = inhibition, most hits filed as inhibitors; 0.28% of 350,000 active; AID 485290; note: potency is the fitted concentration of half-maximal effect; nearly all actives have a fitted effect of over 40% in size
# Target sequence (Q9NUW8 whole entry, looked up): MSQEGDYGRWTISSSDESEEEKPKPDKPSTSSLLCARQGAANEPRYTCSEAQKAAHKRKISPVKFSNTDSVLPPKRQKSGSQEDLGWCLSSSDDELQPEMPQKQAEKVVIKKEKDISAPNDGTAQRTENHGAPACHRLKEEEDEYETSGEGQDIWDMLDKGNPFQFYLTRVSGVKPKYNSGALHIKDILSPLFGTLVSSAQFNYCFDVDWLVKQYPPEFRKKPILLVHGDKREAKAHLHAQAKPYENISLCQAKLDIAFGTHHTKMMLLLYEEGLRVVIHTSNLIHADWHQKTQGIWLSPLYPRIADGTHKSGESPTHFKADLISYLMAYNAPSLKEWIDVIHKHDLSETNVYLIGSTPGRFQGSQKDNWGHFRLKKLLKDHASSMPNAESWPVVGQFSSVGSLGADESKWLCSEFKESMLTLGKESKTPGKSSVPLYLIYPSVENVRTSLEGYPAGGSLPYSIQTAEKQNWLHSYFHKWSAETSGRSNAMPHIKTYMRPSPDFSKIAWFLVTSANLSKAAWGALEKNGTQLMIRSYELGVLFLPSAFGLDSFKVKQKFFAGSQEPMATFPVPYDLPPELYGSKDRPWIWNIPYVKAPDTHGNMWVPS
#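 Steps: enzyme plus compound, 15 min RT; add biotin/phosphotyrosine-FITC oligonucleotide (15 nM final), react 5 min; add donor/acceptor beads (10 ug/ml final), 10 min; read AlphaScreen. Tdp1 at 1 nM final.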
# DT40 TDP1 no CPT: qHTS for Inhibitors of human tyrosyl-DNA phosphodiesterase 1 (TDP1): qHTS in cells in absence of CPT | DT40 Tdp1-/- hTDP1 cells, no CPT, ATP luminescence, 48 h | Potency, µM (highest dose often 46.2 µM), without a hit: at the highest dose activity change, negative = growth inhibition, hits mostly inhibitors | 15% of 420,000 active | AID 686978, 2013; note: potency is the fitted concentration of half-maximal effect; nearly all actives have a fitted effect of over 55% in size
#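 Seeded 400 DT40-hTDP1 cells/well (vehicle DMSO, no 20 nM CPT); pinned compounds; ≥48 hr at 37 °C; CellTiter-Glo luminescence as viability measure.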
# TDP1 cell CPT: DT40-hTDP1 cell growth loss with CPT; chicken DT40 Tdp1-/-;hTDP1 cells + 20 nM CPT, ATP luminescence, 48 h; Potency, µM (titrated, usually from 46.2 µM), for inactives: at the highest dose activity change, negative = growth inhibition, most hits filed as inhibitors; 12% of 420,000 active; note: potency is the fitted concentration of half-maximal effect; nearly all actives have a fitted effect of over 55% in size
#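 Chicken DT40 Tdp1-/- cells stably complemented with human TDP1 were seeded at 400 cells/well in medium containing 20 nM camptothecin, exposed to pin-transferred compounds, and grown at 37 °C for at least 48 hr. Viability was read as ATP luminescence.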
# IL-1B inflam inh: blocks inflammasome-driven IL-1 beta release; activity change, % at 57.5 µM; 4.7% of 360,000 active; THP-1 LPS/ATP IL-1B secretion, AlphaLISA, 16 h; active compounds read low; AID 743279; in the data active = activity change below about -50%; inconclusive = mostly about -30% to -49%
#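 THP-1 cells pretreated 1 hr with compounds (up to 57.5 uM final), then stimulated with LPS (250 ng/mL final) plus ATP (1.25 mM final); secreted IL-1B measured by AlphaLISA after 16 hr, decreased signal indicating inhibition.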
# An asterisk follows results filed as active; i = inactive; u = inconclusive; x = no result given; [ ] = dose if it differs, or a comment. Unless noted, calls come from the whole dose curve; as a rule, active = well fitted curve in the direction sought with a large enough effect; inconclusive = small, poorly fitted or top-dose-only effect, or another doubt; inactive = no such curve, though single readings can be large; an effect the other way counts as inactive or inconclusive. % is set by controls: 0 for no effect and ±100 for the full control effect.
SMILES,CtBP-E1A blk,Six1-Eya2 blk,TDP1 block,DT40 TDP1 no CPT,TDP1 cell CPT,IL-1B inflam inh
Cc1cccc(-n2ccnc2SCC(=O)Nc2nc3ccccc3s2)c1,x,x,7%,23µM*,u,x
C/C(=N\NC(=O)COc1ccccc1-c1ccccc1)c1ccc(O)cc1O,x,-12,x,u,21µM*,169
Cc1sc2nc(CSCC(=O)N(C)CC(=O)Nc3ccc(F)cc3)[nH]c(=O)c2c1C,-24,-8,2%,u,-29%,-26
CCc1cc(C(=O)NCC(c2ccc(OC)cc2)N2CCOCC2)sc1C (stereo unspecified),1,2,-16%,-22%,-9%,-8
CC(O)(c1cccc(F)c1)c1nc(-c2cncnc2)cs1 (stereo unspecified),8,4,x,-24%,u,68
CC(C)C[C@H](NC(=O)OC(C)(C)C)c1nnc(SCc2ccccc2)o1,0,6,-2%,23µM*,u,-19
COc1cc(Nc2cccc(-c3ccccc3)n2)cc(OC)c1OC,-8,-19,x,u,18µM*,20
Cc1nn(C(C)C(=O)NCc2ccc(OC(C)C)cc2)c(=O)c2c1sc1ccccc12 (stereo unspecified),x,x,3%,u,u,x
Cc1cnc(NC(=O)C2CC(=O)N(c3cccc(Cl)c3)C2)s1 (stereo unspecified),7,1,4%,5.8µM*,7.3µM*,-17
CCn1c(NCc2ccco2)nc2c1c(=O)n(C)c(=O)n2C,-2,-7,1%,12µM*,u,-4
COc1ccc(NC2=C(NCCO)C(=O)c3ccccc3C2=O)cc1,-23,-28,12%,15µM*,12µM*,11
CCc1c(C)nc2ncnn2c1NCCc1ccc(OC)cc1,-9,-8,-2%,3.5µM*,2.8µM*,-21
COc1ccc(-c2cc(C(=O)NC3CC3)c3ccccc3n2)cc1,x,4,2%,u,u,-3
CC(C)n1c(O)c(N=NC(=O)c2ccccc2NS(=O)(=O)c2cccs2)c2ccccc21,x,-86*,3%,u,u,27
O=C(Nc1ccc2nc(-c3cccs3)c(-c3cccs3)nc2c1)N1CCOCC1,12,8,1%,13µM*,u,-60*
COc1ccc(CNC(=O)c2ccc(NC(=O)N3CCSc4ncccc43)cc2)cc1,x,x,6%,u,u,x
CCOC(=O)CN1C(=O)CSc2ccccc21,8,7,-3%,-7%,-22%,11
CCNS(=O)(=O)c1cc(S(C)(=O)=O)ccc1Cl,6,0,-2%,-15%,-15%,-7
O=S(=O)(c1cccc(-c2nnc(-c3ccc(Br)cc3)o2)c1)N1CCCCCC1,3,-1,4%,-6%,-29%,-17
Cc1oc2cc3oc(=O)c(CC(=O)NCc4ccccc4)c(C)c3cc2c1C,x,x,-2%,8.2µM*,6.5µM*,x
O=C(Nc1ccc2c(c1)OCCO2)C(CCc1ccccc1)N1CCN(C/C=C/c2ccccc2)CC1 (stereo unspecified),-22,-30,x,u,u,u
COc1cccc(-c2csc3nc[nH]c(=O)c23)c1,8,11,-1%,-2%,1%,0
O=C(NCCc1ccccc1)C1Cc2c(-c3ccccc3)ccnc2O1 (stereo unspecified),-21,-9,x,u,u,-13
CCN(CC)CCNC(=O)c1cc2c(=O)n(C)c3cc(Cl)ccc3c2s1,x,x,2%,21µM*,u,x
Cc1ccc(C)c(S(=O)(=O)N2CCN(C(=O)CCc3c[nH]c4ccccc34)CC2)c1,3,-2,5%,-22%,-5%,-6
SMILES,CtBP-E1A blk,Six1-Eya2 blk,TDP1 block,DT40 TDP1 no CPT,TDP1 cell CPT,IL-1B inflam inh
Cc1ccc(C(=O)N2CCN(c3ccccn3)CC2)cc1,9,3,-3%,-19%,-1%,23
CC(C)[C@H](CO)Nc1nc(Nc2ccc(C(=O)O)c(Cl)c2)c2ncn(C(C)C)c2n1,x,x,4%[56.1 µM],-1%,4%,x
CC(C)N(Cc1nc(-c2ccccc2)no1)C(=O)COc1ccccc1,3,3,-3%,u,u,1
CCOc1cc(/C=C2/C(=O)ON=C2C)ccc1OCc1ccccc1F,-5,0,x,u,u,-100*
CC(C)c1cnc2c(c1SCC(=O)O)c(=O)n(C)c(=O)n2C,x,x,5%,6%,1%,x
Cc1cccc(N2CCN(C(=O)/C=C/c3cccs3)CC2C)c1 (stereo unspecified),-25,-5,2%,15µM*,u,-11
COc1ccc(CCNC(=O)c2cc3c(=O)n(C)c4ccccc4c3n2C)cc1OC,-1,-5,2%,16µM*,u,-3
Cc1ccccc1-n1ncc2c(SCC(=O)NC3CCCC3)ncnc21,-10,11,2%,7.3µM*,21µM*,-71*
Cc1nnc(NC(=O)C2CC(=O)N(c3ccc4c(c3)OCCO4)C2)s1 (stereo unspecified),-6,1,-10%[56.1 µM],21%,0%,-6
COc1cccc(CNc2ncc(C(=O)Nc3cc(OC)c(OC)c(OC)c3)c(C)n2)c1,8,1,x,9.2µM*,8.2µM*,26
Cc1ccc(S(=O)(=O)N2C[C@H]3C(=O)C[C@@H](c4ccccc4)N(S(=O)(=O)c4ccc(C)cc4)[C@H]3C[C@H]2c2cccc3ccccc23)cc1,0,-2,x,-28%,7%,11
CCOC(=O)C1CCN(S(=O)(=O)c2ccc(OCC(=O)OC)cc2)CC1,4,0,0%,1%,-7%,-53*
CCN1c2ccccc2-c2nc(SCC(=O)Nc3cc(OC)cc(OC)c3)ncc2S1(=O)=O,x,x,-5%,-3%,2%,x
O=C(Nc1ccc(S(=O)(=O)Nc2ccccn2)cc1)c1cccc(Cl)c1,3,-14,x,-5%,-3%,21
